# Experimental data as given in the supplement of paper PMC9950053.
# Counter-ions that a name gives are not always drawn.
# Tested on: Danio rerio larvae (5 dpf)
# Assay: startle (activity period 16 minus period 15, 20-s interval sound) minus DMSO control (percentage points); higher = stronger startle response than DMSO larvae
# Conditions: 10 µM; exposure time: 3 h pre-incubation + 3 h imaging
# Description: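 Wild-type 5 dpf zebrafish larvae (n=48 per drug, 96-well plates, 28.5 °C) were exposed to Tocris FDA-approved library compounds at 10 µM (0.1% DMSO) for 3 h before and 3 h during imaging. Images were taken every 6 s during visual (moving coloured lines) and acoustic stimuli, and larvae were tracked with the DeepLabCut-based Z-LaP Tracker. Each behavioural measure is the treated-group mean minus the DMSO vehicle control mean (n=844), in percentage points. This mapping covers compounds with 4-character plate codes.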
row,Structure (SMILES),startle
1,CCOC(=O)N1CCC(=C2c3ccc(Cl)cc3CCc3cccnc32)CC1 [Loratidine],8.94
2,Nc1cccc2c1CN(C1CCC(=O)NC1=O)C2=O (stereo not given) [Lenalidomide],-4.19
3,CC(C)[C@H]1CC[C@H](C(=O)N[C@H](Cc2ccccc2)C(=O)O)CC1 [Nateglinide],3.17
4,C/C(O)=C(\C#N)C(=O)Nc1ccc(C(F)(F)F)cc1 [Teriflunomide],-2.62
5,N#Cc1ccc(C(c2ccc(C#N)cc2)n2cncn2)cc1 [Letrozole],6.54
6,C#C[C@]1(O)CC[C@H]2[C@@H]3CCC4=CC(=O)CC[C@@H]4[C@H]3CC[C@@]21CC [Levonorgestrel],-4.23
7,CCCCCCCCc1ccc(CCC(N)(CO)CO)cc1,-6.92
8,Nc1nc(F)nc2c1ncn2[C@@H]1O[C@H](CO)[C@@H](O)[C@@H]1O [Fludarabine],4.52
9,CC/C(=C(\c1ccccc1)c1ccc(OCCN(C)C)cc1)c1ccccc1 [Tamoxifen citrate],-1.09
10,Nc1cc(N2CCCCC2)nc(N)[n+]1[O-] [Minoxidil],-1.64
11,CN1CCC[C@@H]1CCO[C@](C)(c1ccccc1)c1ccc(Cl)cc1 [Clemastine fumarate],-7.64
12,CCOc1nc2cccc(C(=O)O)c2n1Cc1ccc(-c2ccccc2-c2nnn[nH]2)cc1 [Candesartan],11.2
13,CCOc1ccccc1OCCN[C@H](C)Cc1ccc(OC)c(S(N)(=O)=O)c1 [Tamsulosin hydrochloride],1.92
14,Nc1ncn([C@@H]2O[C@H](CO)[C@@H](O)[C@H]2O)c(=O)n1 [5-Azacytidine],2.79
15,Cc1nnc(C(C)C)n1C1C[C@H]2CC[C@@H](C1)N2CC[C@H](NC(=O)C1CCC(F)(F)CC1)c1ccccc1 (stereo in doubt) [Maraviroc],-4.84
16,Cc1ccc(-c2cc(C(F)(F)F)nn2-c2ccc(S(N)(=O)=O)cc2)cc1 [Celecoxib],-8.09
17,CN/C(=N\CCSCc1nc[nH]c1C)NC#N [Cimetidine],5.75
18,Cc1ccsc1C(=CCCN1CCC[C@@H](C(=O)O)C1)c1sccc1C [Tiagabine hydrochloride],7.31
19,O=C(Nc1c(Cl)cncc1Cl)c1ccc(OC(F)F)c(OCC2CC2)c1 [Roflumilast],3.93
20,CN1CCN2c3ncccc3Cc3ccccc3C2C1 (stereo not given) [Mirtazapine],-6.05

row,Structure (SMILES),startle
1,CC(C)c1ccc2oc3nc(N)c(C(=O)O)cc3c(=O)c2c1 [Amlexanox],2.27
2,COc1c(C)c2c(c(O)c1C/C=C(\C)CCC(=O)O)C(=O)OC2 [Mycophenolic acid],3.04
3,CN(C)CCC[C@@]1(c2ccc(F)cc2)OCc2cc(C#N)ccc21 [Escitalopram oxalate],-7.28
4,CN(CCOc1ccc(CC2SC(=O)NC2=O)cc1)c1ccccn1 (stereo not given) [Rosiglitazone],-1.31
5,Nc1nc(Cl)nc2c1ncn2[C@@H]1O[C@H](CO)[C@@H](O)[C@@H]1F [Clofarabine],5.12
6,Cc1ccccc1C(=O)Nc1ccc(C(=O)N2CCCC(O)c3cc(Cl)ccc32)c(C)c1 (stereo not given) [Tolvaptan],4.33
7,Clc1ccc(COC(Cn2ccnc2)c2ccc(Cl)cc2Cl)c(Cl)c1 (stereo not given) [Miconazole nitrate],5.64
8,CS(=O)(=O)CCNCc1ccc(-c2ccc3ncnc(Nc4ccc(OCc5cccc(F)c5)c(Cl)c4)c3c2)o1 [Lapatinib],-0.148
9,CCC(=O)O[C@]1(C(=O)SCF)[C@H](C)C[C@H]2[C@@H]3C[C@H](F)C4=CC(=O)C=C[C@]4(C)[C@@]3(F)[C@@H](O)C[C@@]21C [Fluticasone propionate],-2.41
10,CC(C)(C#N)c1cc(Cn2cncn2)cc(C(C)(C)C#N)c1 [Anastrozole],-0.0231
11,CC(C)c1nc(CN(C)C(=O)N[C@H](C(=O)N[C@@H](Cc2ccccc2)C[C@H](O)[C@H](Cc2ccccc2)NC(=O)OCc2cncs2)C(C)C)cs1 [Ritonavir],1.44
12,CC(C)C(=O)OCC(=O)[C@@]12O[C@H](C3CCCCC3)O[C@@H]1C[C@H]1[C@@H]3CCC4=CC(=O)C=C[C@]4(C)[C@H]3[C@@H](O)C[C@@]12C [Ciclesonide],-5.21
13,Cn1cnc([N+](=O)[O-])c1Sc1ncnc2[nH]cnc12 [Azathioprine],-0.818
14,CC(C)n1c(/C=C/C(O)CC(O)CC(=O)O)c(-c2ccc(F)cc2)c2ccccc21 (stereo not given) [Fluvastatin sodium],3.68
15,NC(=O)N1c2ccccc2C=Cc2ccccc21 [Carbamazepine],3.47
16,CC(C)c1nc(N(C)S(C)(=O)=O)nc(-c2ccc(F)cc2)c1/C=C/[C@@H](O)C[C@@H](O)CC(=O)O [Rosuvastatin calcium],-0.514
17,CN(CCOc1ccc(NS(C)(=O)=O)cc1)CCc1ccc(NS(C)(=O)=O)cc1 [Dofetilide],0.253
18,C[C@@H](O[C@H]1OCCN(Cc2n[nH]c(=O)[nH]2)[C@H]1c1ccc(F)cc1)c1cc(C(F)(F)F)cc(C(F)(F)F)c1 [Aprepitant],-6.24
19,Nc1nc(NC2CC2)c2ncn([C@H]3C=C[C@@H](CO)C3)c2n1 [Abacavir hemisulfate],6.4
20,CC#C[C@]1(O)CC[C@H]2[C@@H]3CCC4=CC(=O)CCC4=C3[C@@H](c3ccc(N(C)C)cc3)C[C@@]21C [Mifepristone],0.533
